Screening data as filed in PubChem BioAssay.
Giardia FBPA inh: inhibitors of Giardia lamblia fructose-1,6-bisphosphate aldolase; purified Giardia FBPA; 290,000 tested, 0.71% active; Potency, µM (highest dose often 59.6 µM), for inactives: at the top dose activity, negative = inhibition, most hits filed as inhibitors; AID 2451; further: potency means the concentration at half of the fitted maximal effect; on the % scale 0 is the no-effect control and ±100 the full control effect; nearly all actives have a fitted effect of over 55% in size
Target sequence (A8B2U2 whole entry, looked up): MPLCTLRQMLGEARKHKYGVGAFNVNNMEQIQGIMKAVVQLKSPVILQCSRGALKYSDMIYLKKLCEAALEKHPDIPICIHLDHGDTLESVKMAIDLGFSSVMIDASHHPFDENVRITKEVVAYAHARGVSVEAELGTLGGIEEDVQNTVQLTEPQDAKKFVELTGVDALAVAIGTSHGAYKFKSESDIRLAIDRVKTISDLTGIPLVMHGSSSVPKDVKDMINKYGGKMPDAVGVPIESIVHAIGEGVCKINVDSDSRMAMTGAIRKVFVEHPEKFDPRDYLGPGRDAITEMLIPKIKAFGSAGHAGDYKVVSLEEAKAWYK
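40 nM FBPA preincubated 10 min at RT with compound (up to 57.5 uM final), then substrate plus GAPDH/TPI/NAD/arsenate coupling and diaphorase/resazurin added. Fluorescence read after 20 min at RT, 525/598 nm.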
Cycloheximide cs: affects cycloheximide protein synthesis inhibition readout, counter-screen; max response, %; AID 2314; cell reporter, cycloheximide protein synthesis inhibition counterscreen; 300,000 tested, 12% active; in the data active means max response mostly above about 13%, no sharp cut-off; inactive means mostly below about 14%; further: read at 38.3 µM for the half of the compounds with a filed dose; 0% is about no effect
Shiga inhibitor: inhibitors of Shiga toxin in Vero cells | 290,000 tested, 9.2% active | inhibition, % at 38.7 µM | AID 2315 | Vero cells, Shiga toxin protein synthesis inhibition reporter; in the data active means inhibition mostly above about 28%, no sharp cut-off; inactive means mostly below about 43%; further: 0% is about no effect
Tb PYK inh: T. brucei pyruvate kinase inhibition | 410,000 tested, 0.12% active | Potency, µM (titrated, usually from 76.8 µM), for inactives: at the top dose activity, negative = inhibition, hits mostly inhibitors | TbPYK enzyme, Kinase-Glo Plus ATP luminescence, 45 min; further: potency means the concentration at half of the fitted maximal effect; on the % scale 0 is the no-effect control and ±100 the full control effect; nearly all actives have a fitted effect of over 50% in size
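Readout: single end-point luminescence (Kinase-Glo Plus, 10 min). Reaction conditions were TbPYK/substrate plus 130 uM ADP, 45 min at RT, pH 7.2 TEA buffer. No-enzyme wells served as controls, and data were normalized before concentration-response fitting.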
RE007 growth inh: less growth of the S. pombe RE007 Vpr strain. S. pombe RE007 Vpr strain, BacTiter-Glo ATP luminescence, 24 h. Potency, µM (series often up to 92.2 µM), without a hit: at the top dose activity change, negative = less growth, actives largely listed as inhibitors. 360,000 tested, 0.21% active. AID 651644; active means well fitted falling curve with a large enough effect; inconclusive means small, poorly fitted or top-dose-only effect; inactive means no such curve, though single readings can be large or run the other way; further: potency means the concentration at half of the fitted maximal effect; on the % scale 0 is the no-effect control and ±100 the full control effect; nearly all actives have a fitted effect of over 50% in size
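Fission yeast RE007 carrying one integrated HIV-1 vpr copy, seeded at OD 0.01 in PMG+AL medium with 23 nL pinned compound. Grown 24 h at 30 degrees; viability read by BacTiter-Glo luminescence after 5 min.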
LmPK inhibitor: inhibitors of Leishmania mexicana pyruvate kinase. 290,000 tested, 0.37% active. purified LmPK, Kinase-Glo ATP luminescence, 1 h. Q27686. Potency, µM (series often up to 57.5 µM), without a hit: at the top dose activity change, negative = inhibition, actives largely listed as inhibitors; further: potency means the concentration at half of the fitted maximal effect; on the % scale 0 is the no-effect control and ±100 the full control effect
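In 50 mM imidazole pH 7.2 with 7 mM MgCl2, LmPK (0.1 nM) turned over PEP (0.5 mM) and ADP (0.1 mM) for 1 h at room temperature. Luciferase read-out of ATP.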
* marks the source's active call; other numbers are inactive results; [ ] = another dose, or the depositor's remark. This excerpt belongs to a sample that is enriched for hits. Unless noted, the call rests on the fitted dose curve; in most records, active means well fitted curve in the direction sought with a large enough effect; inconclusive means small, poorly fitted or top-dose-only effect, or another doubt; inactive means no such curve, though single readings can be large; an effect the other way counts as inactive or inconclusive.

What do the screens show for `CC1(C)C(=O)C=C(N2CCCCC2)c2ccccc21`?
Tb PYK inh: -0.8%; RE007 growth inh: -25.7%

What do the screens show for `CC1CCCN(C(=O)Cn2ncc3c([nH]c4ccccc43)c2=O)C1` (configuration not stated)?
Tb PYK inh: 2.3%

Results for CCCc1nnc(NC(=O)CCC(=O)N2CCN(c3ccccc3)CC2)s1 ?
Cycloheximide cs: -4.7; Shiga inhibitor: 10.3; Tb PYK inh: -0.5%; RE007 growth inh: -1.3%; LmPK inhibitor: -5.3%

Results for Cc1c(N)cc(N)cc1C(=O)O ?
Giardia FBPA inh: 4.46µM*; Cycloheximide cs: -1.8; Shiga inhibitor: 0.8; Tb PYK inh: -2.6%; RE007 growth inh: 2.3%; LmPK inhibitor: -1.5%

Results for O=C(N/N=C/c1ccc(N2CCOCC2)cc1)c1ccncc1 ?
Tb PYK inh: 2.0%; RE007 growth inh: 0.0%

How did CCC(CC)C(=O)NCc1ccccc1OC do in these assays?
Giardia FBPA inh: 3.9%; Cycloheximide cs: -3.9; Shiga inhibitor: -15.8; Tb PYK inh: 9.3%; RE007 growth inh: 2.0%; LmPK inhibitor: -7.2%

What do the screens show for `CC[C@@H]1CC=C[C@H]2[C@H]1C(=O)N(Cc1ccccc1)[C@H]2c1ccoc1`?
Giardia FBPA inh: -9.8%; Cycloheximide cs: 12.2*; Shiga inhibitor: 57.5*; Tb PYK inh: -9.8%; RE007 growth inh: 3.1%; LmPK inhibitor: 5.7%

Results for Clc1ccccc1-c1nc(-c2ccc(Br)o2)no1 ?
Giardia FBPA inh: 12.0%; Cycloheximide cs: 37.4*; Shiga inhibitor: 129.5*; Tb PYK inh: -7.9%; RE007 growth inh: -17.2%; LmPK inhibitor: 1.2%

How did COc1ccccc1C(=O)Nc1ccnn1C1CCN(C(=O)c2ccoc2C)CC1 do in these assays?
Giardia FBPA inh: 0.9%; Cycloheximide cs: 14.9*; Shiga inhibitor: 12.9; Tb PYK inh: -1.5%; RE007 growth inh: 6.0%; LmPK inhibitor: -2.7%

What do the screens show for `Cc1cccc(-n2ncc3c(NNC(=O)c4ccco4)ncnc32)c1`?
Giardia FBPA inh: 2.3%; Cycloheximide cs: 20.5*; Shiga inhibitor: 2.8; Tb PYK inh: -19.7%; RE007 growth inh: 1.3%; LmPK inhibitor: 9.2%

How did CC1(C)S[C@@H]2[C@H](NC(=O)[C@H](N)c3ccccc3)C(=O)N2[C@@H]1C(=O)OCOC(=O)[C@@H]1N2C(=O)C[C@@H]2S(O)(O)C1(C)C do in these assays?
Tb PYK inh: -5.2%

What do the screens show for `COCCNc1nc(-c2ccc(Cl)cc2C)c2sccc2n1`?
Tb PYK inh: 1.0%; RE007 growth inh: -28.3%

What do the screens show for `CCc1cccc(NC(=O)CSC2=Nc3ccccc3N=C(c3ccc(F)cc3)C2)c1`?
Tb PYK inh: 2.2%

How did COc1ccc(NC(=O)CC(c2ccco2)C(C)C)cc1 (configuration not stated) do in these assays?
Giardia FBPA inh: -5.9%; Cycloheximide cs: 20.6*; Shiga inhibitor: 5.6; Tb PYK inh: -20.4%; RE007 growth inh: -9.3%; LmPK inhibitor: 4.4%

What do the screens show for `CN(C)c1ccc(C(=S)N2CCCCC2)cc1`?
Giardia FBPA inh: 0.7%; Cycloheximide cs: 22.6*; Shiga inhibitor: 37.0*; Tb PYK inh: -1.9%; RE007 growth inh: 5.5%; LmPK inhibitor: -8.7%

Results for Cn1/c(=N\NC(=O)c2ccccc2Cl)sc2ccccc21 ?
Giardia FBPA inh: -11.1%; Cycloheximide cs: 30.8*; Shiga inhibitor: 75.3*; Tb PYK inh: 1.9%; RE007 growth inh: -7.9%; LmPK inhibitor: -0.4%

How did O=C(c1cc(COc2cccc(C(F)(F)F)c2)on1)N1CCc2ccccc2C1 do in these assays?
Tb PYK inh: -5.7%; RE007 growth inh: 0.0%

Results for CCCn1c(=O)c2sccc2n2c(CCCC(=O)NCCc3ccc(Cl)cc3)nnc12 ?
Tb PYK inh: -3.6%

How did COc1ccc(/C(N)=N/OC(=O)COc2ccccc2Cl)cc1 do in these assays?
Giardia FBPA inh: 4.0%; Cycloheximide cs: 45.8*; Shiga inhibitor: 25.6*; Tb PYK inh: -11.6%; RE007 growth inh: 19.7%; LmPK inhibitor: -3.4%

How did Cc1cc(=O)oc(C)c1C(=O)Nc1cccc(F)c1 do in these assays?
Giardia FBPA inh: 0.0%; Cycloheximide cs: -3.1; Shiga inhibitor: -5.5; Tb PYK inh: 2.2%; RE007 growth inh: -12.9%; LmPK inhibitor: -1.1%

How did COc1cc(/C=C/C(=O)OCC(=O)Nc2ccc3[nH]c(=O)[nH]c3c2)ccc1OC(F)F do in these assays?
Tb PYK inh: 2.7%; RE007 growth inh: 10.4%

How did O=C(NCCc1ccccc1)c1cc2sccc2n1Cc1ccc(F)cc1 do in these assays?
Tb PYK inh: 1.6%

What do the screens show for `CCN(CC)c1ccc(/C=N/O)cc1`?
Giardia FBPA inh: -5.7%; Cycloheximide cs: 16.7*; Shiga inhibitor: 40.6; Tb PYK inh: 0.1%; RE007 growth inh: 6.3%; LmPK inhibitor: 4.3%

What do the screens show for `CC1CCCN(CCCOc2ccccc2-c2ccccc2)C1` (configuration not stated)?
Giardia FBPA inh: inconclusive; Cycloheximide cs: -2.5; Shiga inhibitor: 0.3; Tb PYK inh: 18.0%; RE007 growth inh: -17.7%; LmPK inhibitor: -2.2%

Results for O=C(Nc1ccc(N2CCN(Cc3ccccc3Cl)CC2)cc1)c1cccnc1 ?
Giardia FBPA inh: 8.8%; Cycloheximide cs: 1.2; Shiga inhibitor: -6.9; Tb PYK inh: 1.6%; RE007 growth inh: 16.5%; LmPK inhibitor: 2.9%

What do the screens show for `Nc1nnc(SCCOc2ccccc2)s1`?
Giardia FBPA inh: 1.1%; Cycloheximide cs: 16.6*; Shiga inhibitor: 26.6*; Tb PYK inh: -14.4%; RE007 growth inh: -19.2%; LmPK inhibitor: -0.6%

What do the screens show for `CSc1ccccc1-c1nnc(-c2ccccc2)o1`?
Giardia FBPA inh: -8.0%; Cycloheximide cs: 59.2*; Shiga inhibitor: 94.8*; Tb PYK inh: 1.4%; RE007 growth inh: inconclusive; LmPK inhibitor: -23.4%

Results for c1ccc2c(CCNc3ncnc4nc[nH]c34)cccc2c1 ?
Giardia FBPA inh: -3.6%; Cycloheximide cs: 31.3*; Shiga inhibitor: active; Tb PYK inh: 4.1%; RE007 growth inh: 6.6%; LmPK inhibitor: -3.3%

What do the screens show for `c1ccc(CCSc2nccn2-c2ccccc2)cc1`?
Giardia FBPA inh: -6.6%; Cycloheximide cs: 52.4*; Shiga inhibitor: 119.9*; Tb PYK inh: -1.8%; RE007 growth inh: -16.2%; LmPK inhibitor: -3.2%

What do the screens show for `CC(=O)OC[C@@H]1O[C@H](C/C=N\O[C@@H](C)CN2CCCCc3nc(C)c(C)cc32)C=C[C@@H]1OC(C)=O`?
Giardia FBPA inh: -4.7%[12.9 µM]

How did C[C@@H](O[C@H]1OCCN(Cc2n[nH]c(=O)[nH]2)[C@@H]1c1ccc(F)cc1)c1cc(C(F)(F)F)cc(C(F)(F)F)c1 do in these assays?
Tb PYK inh: -6.5%

What do the screens show for `O=C(c1cc(COc2c(F)cccc2F)on1)N1CCN(C2CCCCC2)C(=O)C1`?
Giardia FBPA inh: 7.8%; Cycloheximide cs: 3.2; Shiga inhibitor: 1.3; Tb PYK inh: -0.6%; RE007 growth inh: -22.9%; LmPK inhibitor: -3.8%

What do the screens show for `Cc1ccc(C(C)C)c(OCc2ccc(C(=O)N/N=C/c3ccc(O)c(O)c3)cc2)c1`?
Giardia FBPA inh: inconclusive; Cycloheximide cs: 13.8*; Shiga inhibitor: 59.3*; Tb PYK inh: 2.5%; RE007 growth inh: 0.9%; LmPK inhibitor: -5.2%
